Data published in paper PMC7862700, “An all-to-all approach to the identification of sequence-specific readers for epigenetic DNA modifications on cytosine”.

What was measured:
Assay in all cases: DAPPL (digital affinity profiling via proximity ligation, sequencing); 10 mM Tris-HCl pH 7.5, 50 mM NaCl, 1 mM DTT, 4% glycerol, room temperature, 30 min; GST-TFs on glutathione beads, 16-mer random dsDNA library, 0.1% formaldehyde crosslink after washing; high values mean tight binding
FEV = molecular target: T1, FEV (Homo sapiens, UniProt Q99581 1-238); details: protein: recombinant; tags: N-terminal GST; dsDNA, one strand shown
T1 sequence: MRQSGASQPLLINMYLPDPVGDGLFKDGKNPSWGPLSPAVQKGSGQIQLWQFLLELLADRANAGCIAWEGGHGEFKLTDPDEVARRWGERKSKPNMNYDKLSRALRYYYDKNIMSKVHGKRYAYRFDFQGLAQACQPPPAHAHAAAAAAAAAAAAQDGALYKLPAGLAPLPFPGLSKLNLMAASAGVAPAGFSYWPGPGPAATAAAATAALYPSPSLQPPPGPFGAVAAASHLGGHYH
Method in brief: (§1)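 Each value of binding signal is a hexamer's read frequency for a factor divided by the same hexamer's frequency in the tag-only sample. Barcoded, bead-captured GST fusions of human transcription factors made in yeast were pooled with that sample and incubated with 200 nmole of a random double-stranded 16-mer DNA library in Tris/NaCl/DTT/glycerol buffer at room temperature for 30 min. Washing, 0.1% formaldehyde crosslinking, proximity ligation, PCR and Illumina NextSeq500 sequencing followed.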

ETV5 = ETV5 (Homo sapiens, UniProt P41161 1-510); details: protein: recombinant; tags: N-terminal GST; dsDNA, one strand shown
Method in brief: as §1

HSF1 = HSF1 (Homo sapiens, UniProt Q00613 1-529); details: protein: recombinant; tags: N-terminal GST; chain copies: 3; dsDNA, one strand shown
Method in brief: as §1

SPIC = molecular target: T2, SPIC (Homo sapiens, UniProt Q8N5J4 1-248); details: protein: recombinant; tags: N-terminal GST; dsDNA, one strand shown
T2 sequence: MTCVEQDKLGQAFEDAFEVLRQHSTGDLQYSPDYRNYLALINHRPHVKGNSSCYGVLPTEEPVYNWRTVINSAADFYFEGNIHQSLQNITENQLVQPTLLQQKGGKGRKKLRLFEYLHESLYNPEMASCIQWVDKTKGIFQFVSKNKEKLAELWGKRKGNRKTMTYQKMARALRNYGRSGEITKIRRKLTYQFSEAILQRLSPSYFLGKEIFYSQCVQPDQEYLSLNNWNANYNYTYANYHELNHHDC
Method in brief: as §1

ELF4 = ELF4 (Homo sapiens, UniProt Q99607 1-663); details: protein: recombinant; tags: N-terminal GST; dsDNA, one strand shown
Method in brief: as §1

ELK4 = molecular target: T3, ELK4 (Homo sapiens, UniProt P28324-2 1-405); details: protein: recombinant; tags: N-terminal GST; dsDNA, one strand shown
T3 sequence: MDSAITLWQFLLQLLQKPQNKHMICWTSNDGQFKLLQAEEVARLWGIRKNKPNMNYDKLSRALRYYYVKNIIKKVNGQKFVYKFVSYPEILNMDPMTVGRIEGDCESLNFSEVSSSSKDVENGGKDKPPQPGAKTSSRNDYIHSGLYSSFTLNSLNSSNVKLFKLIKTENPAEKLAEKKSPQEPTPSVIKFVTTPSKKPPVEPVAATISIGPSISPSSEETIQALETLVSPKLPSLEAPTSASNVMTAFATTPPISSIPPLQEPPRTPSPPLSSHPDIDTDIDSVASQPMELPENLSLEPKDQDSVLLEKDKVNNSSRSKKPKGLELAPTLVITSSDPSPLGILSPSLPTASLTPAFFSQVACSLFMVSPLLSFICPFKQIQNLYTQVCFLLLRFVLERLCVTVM
Method in brief: as §1

ETV2 = molecular target: T4, ETV2 (Homo sapiens, UniProt O00321 1-342); details: protein: recombinant; tags: N-terminal GST; dsDNA, one strand shown
T4 sequence: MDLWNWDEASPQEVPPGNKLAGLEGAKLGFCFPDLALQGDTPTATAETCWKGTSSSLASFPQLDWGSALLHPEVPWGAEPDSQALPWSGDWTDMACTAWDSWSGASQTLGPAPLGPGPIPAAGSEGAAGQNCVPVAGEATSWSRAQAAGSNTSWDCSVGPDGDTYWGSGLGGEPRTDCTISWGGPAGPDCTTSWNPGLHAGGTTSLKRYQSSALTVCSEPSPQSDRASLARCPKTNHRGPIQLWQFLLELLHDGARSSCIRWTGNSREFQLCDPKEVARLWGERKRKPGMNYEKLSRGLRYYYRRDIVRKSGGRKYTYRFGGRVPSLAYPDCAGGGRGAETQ
Method in brief: as §1

ELF3 = molecular target: T5, ELF3 (Homo sapiens, UniProt P78545 1-371); details: protein: recombinant; tags: N-terminal GST; dsDNA, one strand shown
T5 sequence: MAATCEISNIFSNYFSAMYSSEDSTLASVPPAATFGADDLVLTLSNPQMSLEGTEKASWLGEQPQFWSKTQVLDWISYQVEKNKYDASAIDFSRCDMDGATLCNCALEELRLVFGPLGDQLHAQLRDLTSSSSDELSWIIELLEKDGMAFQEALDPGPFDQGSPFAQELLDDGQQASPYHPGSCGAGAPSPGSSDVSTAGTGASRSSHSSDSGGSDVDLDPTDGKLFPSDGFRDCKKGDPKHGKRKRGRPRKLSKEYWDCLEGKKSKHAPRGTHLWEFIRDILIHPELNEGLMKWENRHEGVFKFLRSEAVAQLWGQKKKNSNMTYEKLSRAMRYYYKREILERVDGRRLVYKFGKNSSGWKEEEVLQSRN
Method in brief: as §1

CRX = CRX (Homo sapiens, UniProt O43186 1-299); details: protein: recombinant; tags: N-terminal GST; dsDNA, one strand shown
Method in brief: as §1

ETV1 = ETV1 (Homo sapiens, UniProt P50549 1-477); details: protein: recombinant; tags: N-terminal GST; dsDNA, one strand shown
Method in brief: as §1

ERF = molecular target: T6, ERF (Homo sapiens, UniProt P50548 1-548); details: protein: recombinant; tags: N-terminal GST; dsDNA, one strand shown
T6 sequence: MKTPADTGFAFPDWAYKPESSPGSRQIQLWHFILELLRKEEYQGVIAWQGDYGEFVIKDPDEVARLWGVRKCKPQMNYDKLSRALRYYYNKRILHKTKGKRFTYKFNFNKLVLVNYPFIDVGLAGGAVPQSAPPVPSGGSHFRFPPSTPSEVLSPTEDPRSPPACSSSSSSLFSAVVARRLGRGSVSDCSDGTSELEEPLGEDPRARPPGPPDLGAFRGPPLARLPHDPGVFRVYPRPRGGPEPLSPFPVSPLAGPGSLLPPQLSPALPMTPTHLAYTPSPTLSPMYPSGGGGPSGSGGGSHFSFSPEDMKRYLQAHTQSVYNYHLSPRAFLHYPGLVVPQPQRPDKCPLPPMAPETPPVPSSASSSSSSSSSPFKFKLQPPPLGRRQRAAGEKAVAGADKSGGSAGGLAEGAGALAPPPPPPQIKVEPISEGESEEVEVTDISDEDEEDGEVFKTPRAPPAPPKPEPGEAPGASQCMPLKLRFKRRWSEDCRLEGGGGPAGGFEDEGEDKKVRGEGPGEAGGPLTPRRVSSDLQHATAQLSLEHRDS
Method in brief: as §1

ETV3L = molecular target: T7, ETV3L (Homo sapiens, UniProt Q6ZN32 1-361); details: protein: recombinant; tags: N-terminal GST; dsDNA, one strand shown
T7 sequence: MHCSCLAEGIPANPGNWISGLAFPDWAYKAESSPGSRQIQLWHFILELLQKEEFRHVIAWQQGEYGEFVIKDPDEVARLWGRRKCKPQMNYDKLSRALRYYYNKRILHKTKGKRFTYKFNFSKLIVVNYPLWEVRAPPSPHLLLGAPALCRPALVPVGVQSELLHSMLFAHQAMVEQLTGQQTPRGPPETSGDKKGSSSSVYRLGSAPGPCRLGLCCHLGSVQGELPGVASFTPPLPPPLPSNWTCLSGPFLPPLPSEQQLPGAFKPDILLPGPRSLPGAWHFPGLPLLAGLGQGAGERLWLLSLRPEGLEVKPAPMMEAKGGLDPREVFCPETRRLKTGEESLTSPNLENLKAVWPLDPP
Method in brief: as §1

ETS2 = molecular target: T8, ETS2 (Homo sapiens, UniProt P15036 1-469); details: protein: recombinant; tags: N-terminal GST; dsDNA, one strand shown
T8 sequence: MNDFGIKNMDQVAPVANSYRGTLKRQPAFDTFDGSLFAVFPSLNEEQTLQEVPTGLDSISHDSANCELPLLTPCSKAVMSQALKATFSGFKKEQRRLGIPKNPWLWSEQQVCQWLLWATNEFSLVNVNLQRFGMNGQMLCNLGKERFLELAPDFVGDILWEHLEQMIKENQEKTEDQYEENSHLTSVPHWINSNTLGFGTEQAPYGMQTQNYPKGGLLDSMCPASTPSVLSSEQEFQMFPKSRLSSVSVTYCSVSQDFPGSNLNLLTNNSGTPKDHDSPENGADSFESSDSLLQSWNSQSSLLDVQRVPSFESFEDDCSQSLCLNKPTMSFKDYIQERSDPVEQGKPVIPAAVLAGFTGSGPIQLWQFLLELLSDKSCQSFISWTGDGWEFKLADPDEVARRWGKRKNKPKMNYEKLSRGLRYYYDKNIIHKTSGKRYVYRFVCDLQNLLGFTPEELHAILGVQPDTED
Method in brief: as §1

SPDEF = molecular target: T9, SPDEF (Homo sapiens, UniProt O95238 1-335); details: protein: recombinant; tags: N-terminal GST; dsDNA, one strand shown
T9 sequence: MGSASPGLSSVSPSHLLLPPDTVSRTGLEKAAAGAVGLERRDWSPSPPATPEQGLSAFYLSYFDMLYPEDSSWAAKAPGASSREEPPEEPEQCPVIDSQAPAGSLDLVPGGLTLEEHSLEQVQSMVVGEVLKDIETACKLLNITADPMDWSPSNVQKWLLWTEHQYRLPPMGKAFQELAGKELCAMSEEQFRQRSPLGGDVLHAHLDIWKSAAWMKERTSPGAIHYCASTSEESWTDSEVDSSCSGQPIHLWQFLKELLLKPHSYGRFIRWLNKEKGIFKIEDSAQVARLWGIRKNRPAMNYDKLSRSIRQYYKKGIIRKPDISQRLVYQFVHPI
Method in brief: as §1

ETV7 = molecular target: T10, ETV7 (Homo sapiens, UniProt Q9Y603 1-341); details: protein: recombinant; tags: N-terminal GST; dsDNA, one strand shown
T10 sequence: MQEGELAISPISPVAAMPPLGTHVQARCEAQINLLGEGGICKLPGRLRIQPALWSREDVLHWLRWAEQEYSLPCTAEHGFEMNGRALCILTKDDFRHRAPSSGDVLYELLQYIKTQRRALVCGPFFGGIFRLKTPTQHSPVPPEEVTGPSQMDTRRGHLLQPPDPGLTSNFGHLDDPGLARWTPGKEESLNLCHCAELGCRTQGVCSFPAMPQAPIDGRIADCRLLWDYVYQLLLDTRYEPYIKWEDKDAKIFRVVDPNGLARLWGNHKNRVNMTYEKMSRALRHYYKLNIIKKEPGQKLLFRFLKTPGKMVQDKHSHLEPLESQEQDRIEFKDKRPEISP
Method in brief: as §1

ELF5 = molecular target: T11, ELF5 (Homo sapiens, UniProt Q9UKW6-2 1-255); details: protein: recombinant; tags: N-terminal GST; dsDNA, one strand shown
T11 sequence: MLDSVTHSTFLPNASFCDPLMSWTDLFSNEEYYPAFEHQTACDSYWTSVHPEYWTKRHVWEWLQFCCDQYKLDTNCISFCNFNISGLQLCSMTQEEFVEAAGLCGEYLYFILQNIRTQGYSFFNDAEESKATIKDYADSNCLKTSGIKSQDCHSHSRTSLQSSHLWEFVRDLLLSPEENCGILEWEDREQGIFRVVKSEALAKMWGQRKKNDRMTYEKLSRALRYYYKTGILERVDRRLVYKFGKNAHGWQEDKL
Method in brief: as §1

ETV3 = molecular target: T12, ETV3 (Homo sapiens, UniProt P41162-2 1-143); details: protein: recombinant; tags: N-terminal GST; dsDNA, one strand shown
T12 sequence: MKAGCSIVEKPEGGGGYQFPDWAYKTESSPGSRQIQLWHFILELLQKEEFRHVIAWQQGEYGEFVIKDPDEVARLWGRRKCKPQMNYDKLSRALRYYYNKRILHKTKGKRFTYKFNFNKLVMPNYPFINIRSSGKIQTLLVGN
Method in brief: as §1

ETV6 = ETV6 (Homo sapiens, UniProt P41212 1-452); details: protein: recombinant; tags: N-terminal GST; dsDNA, one strand shown
Method in brief: as §1

Chain of ELF4 (Q99607 whole entry): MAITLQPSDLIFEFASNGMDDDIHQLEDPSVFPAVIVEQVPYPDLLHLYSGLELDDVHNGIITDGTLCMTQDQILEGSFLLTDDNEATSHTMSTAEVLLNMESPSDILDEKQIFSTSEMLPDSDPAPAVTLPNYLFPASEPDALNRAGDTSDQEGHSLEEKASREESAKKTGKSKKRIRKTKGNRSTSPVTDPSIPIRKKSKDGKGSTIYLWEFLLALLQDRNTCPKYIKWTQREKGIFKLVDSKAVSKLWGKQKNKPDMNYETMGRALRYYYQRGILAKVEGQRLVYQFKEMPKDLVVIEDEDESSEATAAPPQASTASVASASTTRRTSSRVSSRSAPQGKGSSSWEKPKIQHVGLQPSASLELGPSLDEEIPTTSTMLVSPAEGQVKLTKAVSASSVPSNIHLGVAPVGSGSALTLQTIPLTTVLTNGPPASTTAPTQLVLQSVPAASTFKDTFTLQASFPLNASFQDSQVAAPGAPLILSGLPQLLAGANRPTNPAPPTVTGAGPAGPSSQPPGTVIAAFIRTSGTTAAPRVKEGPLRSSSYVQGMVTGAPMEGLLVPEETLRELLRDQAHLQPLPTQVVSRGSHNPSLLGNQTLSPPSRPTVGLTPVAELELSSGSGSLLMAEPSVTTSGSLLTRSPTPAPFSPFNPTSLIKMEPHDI
Chain of HSF1 (Q00613 whole entry): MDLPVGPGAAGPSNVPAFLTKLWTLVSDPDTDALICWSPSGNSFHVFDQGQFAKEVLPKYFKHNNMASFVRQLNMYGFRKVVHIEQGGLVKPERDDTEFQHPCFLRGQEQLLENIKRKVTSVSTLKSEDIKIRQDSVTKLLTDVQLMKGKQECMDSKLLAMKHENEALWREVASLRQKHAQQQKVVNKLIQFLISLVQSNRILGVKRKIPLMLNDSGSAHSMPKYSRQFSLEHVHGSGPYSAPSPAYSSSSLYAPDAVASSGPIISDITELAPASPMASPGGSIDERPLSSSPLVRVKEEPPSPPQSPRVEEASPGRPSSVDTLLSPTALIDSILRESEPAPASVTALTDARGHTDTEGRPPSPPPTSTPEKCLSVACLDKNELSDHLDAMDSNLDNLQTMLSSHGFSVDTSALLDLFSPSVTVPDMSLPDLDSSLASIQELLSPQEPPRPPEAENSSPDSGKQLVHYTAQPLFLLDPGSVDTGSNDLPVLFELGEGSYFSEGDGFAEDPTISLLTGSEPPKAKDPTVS
Chain of ETV1 (P50549 whole entry): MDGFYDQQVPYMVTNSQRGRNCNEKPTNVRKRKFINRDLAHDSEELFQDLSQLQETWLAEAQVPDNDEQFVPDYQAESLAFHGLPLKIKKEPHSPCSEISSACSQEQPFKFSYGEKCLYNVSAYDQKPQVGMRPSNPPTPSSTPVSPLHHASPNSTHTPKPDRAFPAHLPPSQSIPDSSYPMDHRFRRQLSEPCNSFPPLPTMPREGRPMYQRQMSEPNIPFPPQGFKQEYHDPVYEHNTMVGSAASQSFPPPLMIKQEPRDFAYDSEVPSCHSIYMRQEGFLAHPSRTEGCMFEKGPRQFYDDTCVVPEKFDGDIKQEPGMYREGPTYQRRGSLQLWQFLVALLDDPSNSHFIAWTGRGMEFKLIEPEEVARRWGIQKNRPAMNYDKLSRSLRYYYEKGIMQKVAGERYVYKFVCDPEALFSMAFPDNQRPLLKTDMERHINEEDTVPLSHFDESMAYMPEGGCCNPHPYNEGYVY
Chain of ETV6 (P41212 whole entry): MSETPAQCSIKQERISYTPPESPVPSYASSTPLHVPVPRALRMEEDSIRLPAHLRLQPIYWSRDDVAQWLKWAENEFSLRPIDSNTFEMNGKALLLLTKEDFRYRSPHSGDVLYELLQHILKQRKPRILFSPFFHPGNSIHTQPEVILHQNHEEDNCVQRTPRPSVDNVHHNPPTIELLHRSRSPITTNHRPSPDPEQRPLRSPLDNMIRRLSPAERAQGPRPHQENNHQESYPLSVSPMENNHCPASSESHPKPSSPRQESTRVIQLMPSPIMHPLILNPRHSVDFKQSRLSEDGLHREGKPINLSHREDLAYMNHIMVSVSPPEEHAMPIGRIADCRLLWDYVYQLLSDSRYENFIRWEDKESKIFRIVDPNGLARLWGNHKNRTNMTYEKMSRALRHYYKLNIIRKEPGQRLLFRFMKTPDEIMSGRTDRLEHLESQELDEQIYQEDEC
Chain of CRX (O43186 whole entry): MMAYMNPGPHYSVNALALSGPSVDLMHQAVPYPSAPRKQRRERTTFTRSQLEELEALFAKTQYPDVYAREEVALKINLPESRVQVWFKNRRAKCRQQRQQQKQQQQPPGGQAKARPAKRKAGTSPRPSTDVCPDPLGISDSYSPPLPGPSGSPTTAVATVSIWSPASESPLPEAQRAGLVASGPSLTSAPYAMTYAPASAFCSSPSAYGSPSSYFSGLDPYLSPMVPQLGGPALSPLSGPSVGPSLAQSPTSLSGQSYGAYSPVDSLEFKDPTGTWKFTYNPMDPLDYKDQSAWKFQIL
Chain of ETV5 (P41161 whole entry): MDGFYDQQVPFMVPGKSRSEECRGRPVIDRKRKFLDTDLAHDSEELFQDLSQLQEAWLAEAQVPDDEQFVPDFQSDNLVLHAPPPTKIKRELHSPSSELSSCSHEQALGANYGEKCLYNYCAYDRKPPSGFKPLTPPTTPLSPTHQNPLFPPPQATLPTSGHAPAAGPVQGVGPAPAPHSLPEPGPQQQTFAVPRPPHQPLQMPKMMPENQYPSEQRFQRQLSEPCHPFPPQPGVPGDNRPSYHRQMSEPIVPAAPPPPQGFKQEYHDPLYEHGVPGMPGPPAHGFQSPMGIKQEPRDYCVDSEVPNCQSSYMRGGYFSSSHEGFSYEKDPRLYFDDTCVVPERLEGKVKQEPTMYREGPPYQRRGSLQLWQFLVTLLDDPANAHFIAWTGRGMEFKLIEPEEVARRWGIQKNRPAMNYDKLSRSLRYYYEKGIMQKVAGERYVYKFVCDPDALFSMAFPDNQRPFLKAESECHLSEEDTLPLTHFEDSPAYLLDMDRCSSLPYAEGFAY

## CACTAA
FEV
  binding signal: 1.12 fold enrichment (6-mer frequency, TF over GST control)
ETV5
  binding signal: 1.13 fold enrichment (6-mer frequency, TF over GST control)
HSF1
  binding signal: 1.29 fold enrichment (6-mer frequency, TF over GST control)
SPIC
  binding signal: 1.25 fold enrichment (6-mer frequency, TF over GST control)
ELF4
  binding signal: 1.2 fold enrichment (6-mer frequency, TF over GST control)
ELK4
  binding signal: 1.2 fold enrichment (6-mer frequency, TF over GST control)
ETV2
  binding signal: 1.2 fold enrichment (6-mer frequency, TF over GST control)
ELF3
  binding signal: 1.3 fold enrichment (6-mer frequency, TF over GST control)
CRX
  binding signal: 1.67 fold enrichment (6-mer frequency, TF over GST control)
ETV1
  binding signal: 1.12 fold enrichment (6-mer frequency, TF over GST control)
ERF
  binding signal: 1.21 fold enrichment (6-mer frequency, TF over GST control)
ETV3L
  binding signal: 1.28 fold enrichment (6-mer frequency, TF over GST control)
ETS2
  binding signal: 1.18 fold enrichment (6-mer frequency, TF over GST control)
SPDEF
  binding signal: 1.15 fold enrichment (6-mer frequency, TF over GST control)
ETV7
  binding signal: 1.19 fold enrichment (6-mer frequency, TF over GST control)
ELF5
  binding signal: 1.14 fold enrichment (6-mer frequency, TF over GST control)
ETV3
  binding signal: 1.07 fold enrichment (6-mer frequency, TF over GST control)
ETV6
  binding signal: 1.12 fold enrichment (6-mer frequency, TF over GST control)
